Assay outcomes as filed in PubChem.
Vif inh – blocks HIV Vif function; 0.35% of 340,000 active; HEK293T cells, Vif self-association by quenched fluorescence, imaging, 24 h; inhibition, % at 7.49 µM; AID 602346; in the data active = inhibition above about 50%, passing the limit was not always enough; inconclusive = no clear call, values can overlap the other calls; inactive = below about 31%
HSF1 inhib – HSF1 inhibition; NIH3T3-HGL HSE-luciferase, MG132-induced, luminescence 8 h; hits give low values; activity change, negative = inhibition, % at 7.5 µM (by protocol); 0.77% of 300,000 active;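 active = more than half of replicate wells show activity change below -50%, luminescence cut by over half; inconclusive = some wells, but at most half, below -50%; inactive = no replicate well below -50%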;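 also: luciferase reports HSF-1 transcriptional activity via heat shock element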
esBAF inh – blocks esBAF chromatin remodeling in mouse ES cells. Bmi1-luciferase knock-in reporter, 24 h; 100% = twice the neutral-well signal. reporter increase, % at 12.5 µM. 2% of 350,000 active; in the data active = activation above about 40%; inconclusive = no clear call, values can overlap the other calls;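 also: a rise in the Bmi1 reporter signal indicates esBAF inhibition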
HSF1 activator – increases HSF-1 driven luciferase reporter signal | NIH3T3-HGL HSF-1 luciferase reporter, MG132, 8 h; 100% = twice DMSO control signal | 1.7% of 300,000 active | AID 504408 | activation, % at 9 µM;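 active = mean replicate activation of at least 50% with a set share of replicates each reaching 50%; inconclusive = only one of those two conditions met; inactive = mean below 50% and too few replicates reaching it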
Of the large screens only hits and unclear results are named; the others gave an inactive call; ! = a repeat was not active. This is a sample that favours compounds with a hit; in the whole collection about 3.4% have one here.

O=C(COC(=O)c1ccccc1Br)NC1CCCC1	Vif inh 80, esBAF inh 50
CN(C)c1ccc(N=Cc2nc(-c3ccccc3)oc2OC(=O)c2cccc(Cl)c2)cc1	none (no result: esBAF inh)
C[C@@H]1CCCCO[C@@H](CN(C)C(=O)Nc2ccc(F)cc2)[C@@H](C)CN([C@H](C)CO)C(=O)c2cc(NC(=O)Nc3ccccc3)ccc2O1	none (no result: Vif inh, HSF1 inhib, HSF1 activator)
Cc1cc(C)c(C#N)c(SCC(=O)NC(C)(C)C)n1	HSF1 inhib -65.0
COC(=O)c1cnc2c(c(C)nn2C)c1OC	HSF1 activator 59 (no result: Vif inh)
CC(C)c1ccc(CNc2ccc([N+](=O)[O-])cn2)cc1	HSF1 activator 71 (no result: esBAF inh)
CSCCC(NC(=O)c1ccco1)C(=O)NCC1CCCCC1 (configuration not stated)	none (no result: HSF1 inhib, HSF1 activator)
COCc1cc(C)nc(SCC(=O)Nc2ccc(C)c(C)c2)c1C#N	esBAF inh 43.2
O=C(C[C@@H]1C[C@@H]2c3cc(NC(=O)NC4CCCC4)ccc3O[C@@H]2[C@H](CO)O1)NCc1ccncc1	none (no result: Vif inh, HSF1 inhib, HSF1 activator)
Cc1ccc2cc3cc(C(=O)NCc4ccco4)oc3nc2c1	HSF1 activator 64
CNC[C@H]1OCc2cnnn2CCCC(=O)N([C@H](C)CO)C[C@H]1C	none (no result: Vif inh, HSF1 inhib, HSF1 activator)
CCCc1ccc(OCc2ccc(C(=O)N3CCSCC3)o2)cc1	esBAF inh 47
CO[C@@H]1CN(C)C(=O)c2cc(NS(=O)(=O)c3cn(C)cn3)ccc2OC[C@H](C)N(CCC(F)(F)F)C[C@H]1C	none (no result: Vif inh, HSF1 inhib, HSF1 activator)
C[C@H](CO)N1C[C@H](C)[C@H](CN(C)C(=O)Nc2ccc3c(c2)OCO3)Oc2ncc(-c3cccnc3)cc2C1=O	none (no result: Vif inh, HSF1 inhib, HSF1 activator)
Cc1ccc(/C=N/Nc2nnc(Cl)c3ccccc23)cc1	HSF1 activator 65
COc1ccc(C(=O)NNC(=S)NC(=O)c2ccc(F)cc2)cc1Br	none (no result: esBAF inh)
NCCCC[C@H](N[C@@H](CCc1ccccc1)C(=O)O)C(=O)N1CCC[C@H]1C(=O)O	Vif inh 78.6!
COc1ccc(-c2cc(=Nc3ccc(C(=O)O)cc3)c3cc(C)ccc3o2)cc1	HSF1 activator 57
COCc1cc(C)nc(OCC(=O)N/N=C/c2ccc(-c3cc([N+](=O)[O-])ccc3C)o2)c1C#N	none (no result: esBAF inh)
CCC(=O)Nc1ccc2c(c1)C(=O)N(C)[C@H]1CC[C@H](CC(=O)Nc3c(F)cccc3F)O[C@@H]1CO2	none (no result: Vif inh, HSF1 inhib, HSF1 activator)
COc1cc(NC(=O)NCc2ccco2)ccc1-c1ccc(NC(=O)NCc2ccco2)cc1OC	Vif inh 90.3 (no result: HSF1 inhib, HSF1 activator)
O=C(O)c1cccc(COc2ccccc2Cl)c1	HSF1 inhib -86.2
CC1(C)CC(=O)c2sc(NC(=O)c3ccccc3)nc2C1	HSF1 activator 54 (no result: Vif inh, esBAF inh)
CC(=O)Oc1ccc2c(=O)c(-c3ccccc3)coc2c1	none (no result: esBAF inh)
CSc1nnc(NC(=O)c2nc(S(=O)(=O)Cc3cccc(C)c3)ncc2Cl)s1	HSF1 inhib inconclusive
COc1cc(C(=O)NC2CCN(Cc3nnnn3Cc3cccs3)CC2)cc(OC)c1OC	HSF1 inhib -68
CCCC(=O)Nc1ccc(NC(=O)c2ccco2)c(OC)c1	esBAF inh 63 (no result: Vif inh)
O=C(C[C@H]1C[C@H]2c3cc(NS(=O)(=O)c4ccccc4)ccc3O[C@H]2[C@H](CO)O1)N1CCOCC1	none (no result: Vif inh, HSF1 inhib, HSF1 activator)
C[C@H]1CN([C@@H](C)CO)C(=O)c2cc(-c3ccc(F)cc3)cnc2O[C@H]1CN(C)Cc1ccc(F)cc1	none (no result: Vif inh, HSF1 inhib, HSF1 activator)
O=C(N=C1N=C2C=CC=CN2Cc2ccccc21)c1ccc(S(=O)(=O)N2CCCC2)cc1	esBAF inh 50
COc1ccccc1N1CCN(Cc2ccc(O)c3ncccc23)CC1	none (no result: Vif inh)
COc1ccccc1CN1[C@@H]2CN(C(=O)C3CCC3)c3ccccc3[C@@H]2[C@@H]1CO	none (no result: Vif inh, HSF1 inhib, HSF1 activator)
Cc1ccc(SCc2cc(=O)[nH]c(N3CCN(Cc4ccccc4)CC3)n2)cc1	none
Clc1nssc1=Nc1ccc(Br)cc1	none (no result: esBAF inh)
O=C(N/N=C/c1cc(Br)c(Br)o1)c1ccc2c(c1)OCCO2	esBAF inh 58.2
C[C@H](CO)N1C[C@H](C)[C@H](CN(C)C(=O)c2ccc3ccn(C)c3c2)OCc2cn(nn2)CCCC1=O	none (no result: Vif inh, HSF1 inhib, HSF1 activator)
CCCNC(=O)Nc1ccc2c(c1)C(=O)N(C)C[C@@H](OC)[C@@H](C)CN(CC1CCCC1)[C@H](C)CO2	none (no result: Vif inh, HSF1 inhib, HSF1 activator)
CCc1ccc2c(c1)C(=O)c1ccccc1C2=O	HSF1 activator 81 (no result: esBAF inh)
COc1ccc(N2CCN(C(=O)CCCOc3cc(=O)n(C)c4ccccc34)CC2)cc1	none
CCCN1[C@@H]2c3ccc(C4=CCCCC4)c(=O)n3C[C@@H]2[C@@H](CO)[C@@H]1C(=O)NC1Cc2ccccc2C1	none (no result: Vif inh, HSF1 inhib, HSF1 activator)
COc1ccc(C=C2CS(=O)(=O)CC(=Cc3ccc(OC)cc3)C2=O)cc1	Vif inh 111.6 (no result: HSF1 inhib, HSF1 activator)
Cc1ccc(CNC(=O)CCn2cc(-c3ccc(C)cc3)nc2-c2ccncc2)cc1	none
O=C(C[C@@H]1C[C@@H]2c3cc(NC(=O)C4CCC4)ccc3O[C@@H]2[C@H](CO)O1)NCc1ccccc1	none (no result: Vif inh, HSF1 inhib, HSF1 activator)
COc1cc(SC)ccc1C(=O)Nc1cccc(C2OCCCO2)c1	esBAF inh 68
CN(C)/C=N/c1sc2c(c1C#N)CCCCC2	esBAF inh 54
CC(C)NC(=O)N(C)C[C@H]1Oc2ncc(-c3ccc(C(=O)N(C)C)cc3)cc2C(=O)N([C@@H](C)CO)C[C@H]1C	none (no result: Vif inh, HSF1 inhib, HSF1 activator)
C[C@@H]1CN([C@@H](C)CO)S(=O)(=O)c2ccc(C#CC(C)(C)O)cc2O[C@H]1CN(C)C(=O)C1CCC1	none (no result: Vif inh, HSF1 inhib, HSF1 activator)
CSc1ccccc1OCc1cc(C(=O)NCCC2=CCCCC2)no1	none
Cc1ccccc1C(=O)Nc1ccc(O)c2c(=O)cc(-c3ccccc3Cl)oc12	none (no result: Vif inh)
COc1ccc(NC(=O)c2[nH]c(C)c(C(C)=O)c2C)cc1S(=O)(=O)Nc1ccc(Br)cc1	HSF1 activator 89.1 (no result: esBAF inh)
C[C@@H]1CN([C@@H](C)CO)C(=O)c2ccccc2-c2ccccc2CO[C@H]1CN(C)S(=O)(=O)c1ccsc1	none (no result: Vif inh, HSF1 inhib, HSF1 activator)
O=c1oc2cc(Cl)ccc2n1CSc1nc2ccccc2s1	HSF1 activator 104 (no result: Vif inh, esBAF inh)
CC(=O)c1sc(NC(=O)c2ccco2)nc1-c1ccccc1	esBAF inh 62
Nc1c(Nc2ccccc2)c2ccccc2oc1=O	HSF1 activator 88
CCC(=O)N1C[C@H](C)[C@H](OC)CN(C)C(=O)c2ccc(NC(=O)c3ccccc3)cc2OC[C@H]1C	none (no result: Vif inh, HSF1 inhib, HSF1 activator)
O=C(/C=C/c1ccc2c(c1)OCO2)Nc1nc2ccc(F)cc2s1	esBAF inh 56
O=C(NC(C(=O)c1ccccc1)N1CCCCC1)c1ccccc1 (configuration not stated)	HSF1 activator 82
COc1ccc(C2C(C#N)=C(N)Nc3nc4ccccc4n32)cc1 (configuration not stated)	HSF1 activator 53 (no result: esBAF inh)
Cc1nnc(CN(C)C(=O)c2cc(COc3ccc(C)c(C)c3)on2)o1	none
C=CCn1c(N)c(C(=O)Nc2ccc(C)cc2)sc1=S	esBAF inh 51 (no result: Vif inh)
CC(C)N1CCC(N2CCN(C3CCCC3)CC2CCO)CC1 (configuration not stated)	HSF1 inhib -56.0 (no result: esBAF inh)
O=C(O)CC1=C(O)C(=O)N(c2ccccc2)C1c1ccccc1 (configuration not stated)	none
C[C@H]1CN([C@@H](C)CO)C(=O)c2cc(NC(=O)Nc3ccccc3)ccc2O[C@H]1CN(C)Cc1ccc(Cl)c(Cl)c1	none (no result: Vif inh, HSF1 inhib, HSF1 activator)
CCOc1ccc(C(=O)COC(=O)CNC(=O)C2CCCCC2)cc1	none (no result: HSF1 inhib, HSF1 activator)
Cn1c(C(=O)NCc2ccccc2)cc2oc3ccccc3c21	esBAF inh 59
